Here are results for seven compounds from PubChem BioAssay (Tox21).

Molecules are shown by their SMILES. “And” between values parts separate entries of the source, which are not always exact repeats. Identical values can stand only once. Unmarked numbers belong to inactive results. Results filed as inconclusive are left out. The source made the active and inactive calls. Unless noted, calls follow the shape of the dose curve; as a rule, active = well fitted curve in the direction sought with a large enough effect in the repeat runs; inconclusive = weak or mixed curves; inactive = no such curve, though single readings can be large; an effect the other way counts as inactive or inconclusive.

In assay [1] the target is Thyrotropin receptor (Homo sapiens) (UniProt P16473). The assay is described as follows: qHTS assay to identify small molecule agonists of the thyroid stimulating hormone receptor (TSHR) signaling pathway (AID 1224843; calls by dose curve; also: nearly all actives have a fitted effect of over 45% in size). The gist of the method:
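Using 15 concentrations per compound in triplicate, cAMP production was monitored in TSHR-HEK293 cells after 30 min compound incubation at RT; HTRF reagents followed, with fluorescence intensity recorded after 1 h.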

Assay [2] is described as follows: qHTS assay to identify small molecule agonists of the hypoxia (HIF-1) signaling pathway - cell viability counter screen (AID 1224844; calls by dose curve; also: nearly all actives have a fitted effect of over 50% in size). In outline:
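Viability counter screen: HRE-bla ME-180 cells plated 5 hrs before compound addition, treated 17 hrs at 37C and 5% CO2, then CellTiter-Glo added after the FRET reporter read; luminescence after 30 min.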

The nature of assay [3]: qHTS assay to identify small molecule agonists of H2AX (AID 1224845; active = well fitted activation curve with a large enough effect in the signal ratio in the repeat runs, not every such curve was filed as active; the % refers to the signal ratio). In outline:
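Wild-type CHO-K1 cells plated overnight, then exposed 3 hr at 37C to compounds at 15 concentrations (0.76% DMSO). Lysed, then HTRF anti-pH2AX(S139)-cryptate/anti-H2AX-d2 detection after 24 hr at room temperature; emissions 665 and 620 nm.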
On the technique in general: qHTS replaces the single test concentration by a dilution series.

A short description of assay [4]: qHTS assay to identify small molecule agonists of H2AX - cell viability counter screen (AID 1224847; calls by dose curve; also: top concentration of the series differs between compounds; nearly all actives have a fitted effect of over 30% in size). In outline: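 CHO-K1 cells plated overnight at 37C, then exposed 3 h at 37C to compounds at 15 concentrations (0.76% DMSO final). Viability by CellTiter-Glo luminescence after 30 min at room temperature.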
Assay [5] in a line: qHTS RealTime-Glo MT Cell Viability Assay in HepG2 cells - 24 hour (AID 1224867). Also: nearly all actives have a fitted effect of over 50% in size. In outline: (§1)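 Cell number in HepG2 cultures estimated from NanoLuc luminescence generated by metabolic reduction of a prosubstrate by living cells. The homogeneous, nonlytic format allowed repeated reads at 0, 8, 16, 24, 32 and 40 h of compound exposure.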
Assay [6] in a line: qHTS RealTime-Glo MT Cell Viability Assay in HEK293 cells - 32 hour (AID 1224868). Also: nearly all actives have a fitted effect of over 50% in size. Also: potency is read from the fitted curve at half-maximal effect. The gist of the method:
(§2)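 Homogeneous bioluminescent viability format in HEK293 cells (600 cells/well). Following 5 h at 37 C/5% CO2, 23 nL compound was pintooled; the signal was measured repeatedly during 40 h incubation.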

The nature of assay [7]: A CellTox Green Cytotoxicity Assay to monitor cytotoxicity in HEK293 cells - 0 hour (AID 1224869). Also: nearly all actives have a fitted effect of over 50% in size. The gist of the method:
(§3)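 Dead-cell fluorescence measured kinetically: asymmetric cyanine dye, HEK293, 600 cells/well, 5 h settle, 23 nL cpd/DMSO, 37 C, reads 0–40 h every 8 h.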

Assay [8] in a line: qHTS RealTime-Glo MT Cell Viability Assay in HepG2 cells - 40 hour (AID 1224870). Also: nearly all actives have a fitted effect of over 50% in size. The gist of the method:
(§4)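 HepG2 cells mixed with RealTime-Glo MT reagents (NanoLuc plus cell-permeant prosubstrate) were seeded at 600 cells/well, incubated 5 h at 37 C/5% CO2, then pinned with compounds in DMSO; nonlytic luminescence tracked viability during 40 h treatment.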

A short description of assay [9]: A CellTox Green Cytotoxicity Assay to monitor cytotoxicity in HEK293 cells - 40 hour (AID 1224871). Also: nearly all actives have a fitted effect of over 45% in size. In outline:
as §3

Assay [10] can be described thus: qHTS RealTime-Glo MT Cell Viability Assay in HEK293 cells - 16 hour (AID 1224872). The gist of the method:
as §2

Assay [11] is described as follows: qHTS RealTime-Glo MT Cell Viability Assay in HepG2 cells - 8 hour (AID 1224873). Also: nearly all actives have a fitted effect of over 55% in size. The gist of the method:
as §4

A short description of assay [12]: qHTS RealTime-Glo MT Cell Viability Assay in HEK293 cells - 40 hour (AID 1224874). Also: nearly all actives have a fitted effect of over 50% in size. Also: potency is read from the fitted curve at half-maximal effect. The conditions noted are these: RealTime-Glo luminescence; max response: stronger effect = lower value. In outline: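 600 HEK293 cells per well, dispensed already mixed with RealTime-Glo MT reagents. Compound dosing came 5 h later. The same wells were read for luminescence at 0, 8, 16, 24, 32 and 40 h of exposure at 37 C.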

Assay [13] can be described thus: A CellTox Green Cytotoxicity Assay to monitor cytotoxicity in HEK293 cells - 24 hour (AID 1224875). Also: nearly all actives have a fitted effect of over 45% in size. In outline: as §3
A short description of assay [14]: A CellTox Green Cytotoxicity Assay to monitor cytotoxicity in HepG2 cells - 16 hour (AID 1224876). Also: nearly all actives have a fitted effect of over 45% in size. In outline: (§5)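 First, HepG2 cells (600/well) mixed with reagent were plated; second, after 5 h at 37 C they received compounds via pintool; third, fluorescence was measured at 0 h through 40 h at 8 h intervals.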
Assay [15] in a line: qHTS RealTime-Glo MT Cell Viability Assay in HepG2 cells - 32 hour (AID 1224877). Also: nearly all actives have a fitted effect of over 55% in size. The gist of the method:
as §1

A short description of assay [16]: A CellTox Green Cytotoxicity Assay to monitor cytotoxicity in HepG2 cells - 24 hour (AID 1224878). Also: nearly all actives have a fitted effect of over 45% in size. The gist of the method:
as §5

The nature of assay [17]: A CellTox Green Cytotoxicity Assay to monitor cytotoxicity in HepG2 cells - 40 hour (AID 1224879). Also: nearly all actives have a fitted effect of over 40% in size. The gist of the method:
as §5

Assay [18] can be described thus: qHTS assay to identify small molecule antagonists of the estrogen related receptor (ERR) signaling pathway from Tox21 library (AID 1224848). Also: nearly all actives have a fitted effect of over 50% in size. In outline: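 Tox21 10K compounds in DMSO tested for ERR pathway antagonism in NTP's ERR cell line; 18 h, 37 C exposure; ONE-Glo luminescence.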
Assay [19] in a line: qHTS assay to identify small molecule agonists of the estrogen related receptor (ERR) signaling pathway from Tox21 library (AID 1224849; calls by dose curve; also: nearly all actives have a fitted effect of over 15% in size). Particulars: ERR reporter cell line, ONE-Glo luciferase, 18 h. The gist of the method: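 Quantitative HTS in agonist format: NTP ERR cell line, compounds transferred in DMSO after 6 h plating, 18 h incubation at 37 C, ONE-Glo luminescence endpoint.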

Assay [20] in a line: qHTS assay to identify small molecule agonists of the hypoxia (HIF-1) signaling pathway (AID 1224846; active = well fitted activation curve with a large enough effect in the signal ratio in the repeat runs, not every such curve was filed as active; the % refers to the signal ratio). In outline:
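Agonist mode reporter screen. ME-180 cells stably expressing bla under HRE control received test compounds in DMSO for 17 hrs (37C, 5% CO2), and beta-lactamase activity was then detected with the CCF4-AM FRET substrate.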
% is scaled to controls: 0 for no effect and ±100 for the full control effect.

Thyrotropin receptor (Homo sapiens), sequence (P16473 whole entry, looked up): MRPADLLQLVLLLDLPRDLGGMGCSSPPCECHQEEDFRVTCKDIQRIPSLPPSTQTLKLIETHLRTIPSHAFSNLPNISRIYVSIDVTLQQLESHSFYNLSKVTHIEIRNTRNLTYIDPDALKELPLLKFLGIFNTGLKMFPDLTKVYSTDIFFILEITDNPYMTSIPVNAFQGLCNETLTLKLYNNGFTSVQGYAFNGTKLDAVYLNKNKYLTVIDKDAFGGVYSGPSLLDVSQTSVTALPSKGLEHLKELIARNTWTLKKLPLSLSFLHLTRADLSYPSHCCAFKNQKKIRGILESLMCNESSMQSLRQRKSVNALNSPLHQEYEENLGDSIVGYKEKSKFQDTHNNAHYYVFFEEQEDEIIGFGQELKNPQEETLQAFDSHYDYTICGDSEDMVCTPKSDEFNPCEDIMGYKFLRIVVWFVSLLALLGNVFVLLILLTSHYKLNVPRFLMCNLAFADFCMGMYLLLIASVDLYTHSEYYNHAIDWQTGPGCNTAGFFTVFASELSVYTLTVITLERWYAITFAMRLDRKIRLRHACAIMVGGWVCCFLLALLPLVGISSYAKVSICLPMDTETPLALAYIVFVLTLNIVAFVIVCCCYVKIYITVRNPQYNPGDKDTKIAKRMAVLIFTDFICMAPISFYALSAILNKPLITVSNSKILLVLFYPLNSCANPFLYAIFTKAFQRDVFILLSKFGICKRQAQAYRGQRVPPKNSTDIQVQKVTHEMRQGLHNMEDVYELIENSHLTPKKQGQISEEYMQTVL

Take `Cc1ccc(O)cc1`: the outcome in assay [1], in [3], in [4], in assay [7] and in assay [11] was inactive. In addition, the Potency entry in [2], in assay [5], in assay [6], in assay [8], in assay [9] and in [10] was “inactive” each time. Further, the Potency entry in assay [13], in assay [14], in [15], in assay [16] and in assay [17] was “inactive” throughout. Moreover, the max response in assay [12] was 8.24% [middle of 4 runs].
As to `CCCN(CCC)S(=O)(=O)c1ccc(C(=O)O)cc1`, the compound was called inactive in assay [1], in [3], in [4], in [7] and in assay [11]. Also, the Potency entry in assay [2], in assay [18], in [5], in assay [6], in [8] and in assay [10] was “inactive” throughout. Besides, the Potency entry in assay [13], in assay [14], in assay [15], in [16] and in assay [17] was “inactive” each time. Besides, the activity change, positive = activation in [19] (at 42.5 µM (top of the series)) is 3.98%; in assay [19] (at 92.4 µM (top of the series)) it was -17.4% and 3.56%. Besides, the max response in assay [12] was -6.3% and -3.84% and 10.6%.
As for `Cc1ccccc1C(OCCN(C)C)c1ccccc1` (stereo unspecified), the compound was classed as inactive in assay [1], in assay [3], in [4], in assay [7] and in [11]. Moreover, the Potency result in assay [2], in assay [18], in assay [5], in assay [6], in assay [8] and in [9] was “inactive” in each case. Further, the Potency entry in [10], in assay [13], in [14], in assay [15], in assay [16] and in assay [17] was “inactive” throughout. In addition, the activity change, positive = activation in assay [19] (at 42.5 µM (top of the series)) was 0.836%; in assay [19] (at 92.4 µM (top of the series)), 0.151% and 0.194%.
In the case of `Oc1ccc(/C=C/c2cc(O)cc(O)c2)cc1`, the outcome in assay [1], in assay [7] and in assay [11] was inactive. Moreover, the Potency entry in assay [2], in [18], in [5], in assay [8], in assay [10] and in assay [13] was “inactive” in each case. In addition, the Potency entry in assay [14], in assay [15] and in assay [16] was “inactive” in each case. For the same compound, the activity change, positive = activation in [19] (at 42.5 µM (top of the series)) is 132% (active); in assay [19] (at 92.4 µM (top of the series)), 0.861% (active) and 27.4% (active). The Potency in assay [6] is 19.7 µM (active); in [12] it was 15.6 µM (active).
On to `C[C@]12C=CC(=O)C=C1CC[C@@H]1[C@@H]2[C@@H](O)C[C@@]2(C)[C@H]1CC[C@]2(O)C(=O)CO`, for which the Potency result in assay [2], in assay [5], in assay [6], in assay [8], in assay [10] and in assay [13] was “inactive” throughout. Further, the Potency entry in assay [14], in assay [15], in assay [16] and in assay [17] was “inactive” throughout. The outcome in [3], in [4], in assay [7] and in [11] was inactive.
Consider `CCCC(O)C(CC)CO` (stereo unspecified), for which the Potency entry in [2], in assay [5], in [6], in assay [8], in [10] and in assay [13] was “inactive” each time. Also, the Potency result in [14], in assay [15], in [16] and in assay [17] was “inactive” each time. Also, the compound was called inactive in assay [3], in assay [20], in assay [4], in [7] and in [11].
In the case of `O=C(O)c1[nH]n(-c2ccc(S(=O)(=O)O)cc2)c(=O)c1N=Nc1ccc(S(=O)(=O)O)cc1`, the compound was called inactive in [1], in assay [20], in assay [4], in assay [7] and in assay [11]. Moreover, the Potency entry in assay [2], in assay [5], in assay [6], in assay [8], in [10] and in [13] was “inactive” each time. For the same compound, the Potency result in assay [14], in [15], in [16] and in assay [17] was “inactive” in each case. Further, the max response in [12] is -3.28% and -13% and 0.864%.
